# Hits are enriched below; roughly 3.5% of the tested compounds scored in any of these assays.
# FBA Mtb inh: inhibitors of M. tuberculosis fructose-bisphosphate aldolase. P9WQA3. purified M. tuberculosis FBA, fluorescence read-out. inhibition, % at 1 µM. 360,000 compounds, 2.3% hits. AID 588726;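 note: 0% = vehicle and 100% = reference inhibitor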
# GDH-TPI counter-1: counter-screen for M. tuberculosis FBA inhibitors: GDH-TPI coupled enzymes. GDH-TPI coupled enzyme counterscreen, NADH absorbance. inhibition, % at 4.8 µM. 360,000 compounds, 1.2% hits. AID 588335; in the data active = inhibition above about 30%;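 note: 0% = DMSO wells and 100% = wells lacking the enzyme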
# Rv3671c protease: inhibits the M. tuberculosis serine protease Rv3671c; 320,000 compounds, 0.048% hits; AID 2606; inhibition, % at 5.96 µM; P9WHR9; in the data active = inhibition above about 38%;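 note: extracellular domain of Rv3671c used as enzyme; 0% = enzyme with DMSO and 100% = no enzyme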
# FadD28 FP inh: blocks FadD28 binding to the bisubstrate probe. fluorescence polarization. inhibition, % at 12.5 µM. 360,000 compounds, 0.22% hits; in the data active = inhibition above about 8.5%, passing the limit was not always enough
# Mtb UGM inh: Mtb UDP-galactopyranose mutase inhibition; P9WIQ1; purified UGM, fluorescence polarization probe displacement; inhibition, % at 10 µM; 320,000 compounds, 0.06% hits; in the data active = inhibition above about 10%, passing the limit was not always enough
# Target sequence (P9WIQ1 whole entry, looked up): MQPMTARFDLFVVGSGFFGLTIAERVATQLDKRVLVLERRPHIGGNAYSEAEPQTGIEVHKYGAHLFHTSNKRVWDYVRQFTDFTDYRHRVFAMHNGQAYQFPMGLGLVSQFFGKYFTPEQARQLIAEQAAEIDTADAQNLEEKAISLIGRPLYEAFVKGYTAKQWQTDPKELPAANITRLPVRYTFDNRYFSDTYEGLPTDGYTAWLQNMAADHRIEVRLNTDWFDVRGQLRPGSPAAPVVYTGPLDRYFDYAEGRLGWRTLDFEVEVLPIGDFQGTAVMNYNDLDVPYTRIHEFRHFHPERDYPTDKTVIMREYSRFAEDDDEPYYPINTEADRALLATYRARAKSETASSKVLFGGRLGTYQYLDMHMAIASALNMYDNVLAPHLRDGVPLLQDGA
# Mtb hypoxia inh: inhibitors of hypoxia-regulated fluorescent reporter in Mycobacterium tuberculosis; 300,000 compounds, 0.1% hits; M. tuberculosis hypoxia-regulated fluorescent reporter, fluorescence; fluorescence inhibition, % (no concentration beside the values); AID 1159583; in the data active = fluorescence inhibition mostly above about 23%, no sharp cut-off; inactive = mostly below about 17%
# Mtb FBA inh conf: Mtb FBA inhibition, confirmed. shares compounds with FBA Mtb inh. purified M. tuberculosis FBA, fluorescence read-out. inhibition, % at 1 µM. 5,600 compounds, 78% hits. AID 651616;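 note: 0% = vehicle wells and 100% = reference inhibitor wells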
# GDH-TPI counter-2: GDH-TPI inhibition counter-screen for FBA inhibitors | shares compounds with FBA Mtb inh | GDH-TPI coupled enzyme counterscreen, fluorescence | inhibition, % at 1 µM | 5,600 compounds, 81% hits; in the data active = inhibition above about 10%
# An asterisk follows results filed as active; · = no result shown; + = active, no number. Cut-off read from the data, not from the text of the source, unless noted: active = inhibition above about 27%; inactive = the rest.
SMILES,FBA Mtb inh,GDH-TPI counter-1,Rv3671c protease,FadD28 FP inh,Mtb UGM inh,Mtb hypoxia inh,Mtb FBA inh conf,GDH-TPI counter-2
O=C(OCC#CCSc1nnc(-c2ccccc2)o1)c1ccco1,-2.8,1.8,0.1,-1.7,-1.0,·,·,·
CCOC(=O)c1[nH]c2ccc(OCC)cc2c1NC(=O)CN1CCCC(C)C1 (configuration not stated),38.5*,7.6,-0.4,-2.0,3.5,·,49.1*,46.7*
CCN(C(=O)COC(=O)c1oc2ccc(OC)cc2c1C)C1CCS(=O)(=O)C1 (configuration not stated),60.4*,4.1,·,-2.8,·,3.2,111.8*,120.6*
CC(=O)NC1CC2CCCC(C1)N2CC(=O)N1CCCc2ccccc21 (configuration not stated),2.0,5.0,2.7,-1.3,-0.7,14.0,·,·
O=C(O)c1ccc(-c2nc(-c3ccccc3)c(-c3cccs3)[nH]2)cc1,47.2*,-2.6,6.9,1.2,-4.4,1.6,74.9*,54.5*
O=C1Nc2ccc(S(=O)(=O)NCCC3=CCCCC3)c3cccc1c23,13.1,-3.2,-12.3,-4.5,-1.2,-9.9,·,·
Cc1cc(OCC(=O)NCc2ccncc2)c2c(C)cc(=O)oc2c1,79.0*,17.3,-4.7,-1.2,3.2,-1.2,39.5*,39.1*
O=C(NCc1ccccc1)C1=CC(C2CCCCC2)CC(OCCCCO)O1 (configuration not stated),·,·,·,·,·,13.7,·,·
CC1(C)Cc2c(c(-c3ccco3)nc3sc4c(NCCN5CCOCC5)ncnc4c23)CO1,27.4*,34.5*,0.3,-5.3,1.5,6.6,5.4,-0.8
Nc1nc2ccc(S(=O)(=O)c3ccc4nc(N)sc4c3)cc2s1,28.5*,7.8,-15.9,-0.5,-3.1,3.7,72.2*,49.0*
O=C(NN=Cc1cccc(OC(=O)c2ccco2)c1)c1ccc(F)cc1,·,·,·,·,·,8.8,·,·
CCN1c2ccccc2-c2nc3ccccc3n2C1c1cccnc1 (configuration not stated),68.1*,9.8,-4.9,-1.9,-2.3,11.7,96.5*,83.7*
CC1(C)Cc2c(c(-c3ccco3)nc3sc4c(NCCCO)ncnc4c23)CO1,36.6*,48.1*,-9.0,-13.6,4.5,6.2,43.3*,24.1*
O=c1oc(-c2cccs2)nc2ccc(Br)cc12,-1.1,3.6,-1.6,-1.7,-1.3,8.2,·,·
CCOC(=O)c1cn(Cc2ccccc2)c2cc(C)nn2c1=O,52.5*,2.4,-2.3,-1.9,-3.5,14.5,103.5*,86.5*
COc1ccccc1C(=O)Nc1ccc2c(c1)C(=O)NC2=O,-1.4,14.1,-11.1,-0.5,2.3,9.7,·,·
NC(=O)COC(=O)c1cc(Cl)cc(Cl)c1N,88.9*,-6.1,-6.1,-1.6,0.0,-2.5,+,+
O=C(NN1CCOCC1)c1c(-c2ccccc2)sc2ccccc12,-1.3,1.7,2.7,0.7,-4.3,10.5,·,·
Cc1c(C)c2ccc(OCC(=O)N3C[C@H]4C[C@@H](C3)c3cccc(=O)n3C4)cc2oc1=O,59.9*,22.6,-7.0,0.0,1.5,·,-8.1,-5.6

# Assay outcomes (PubChem BioAssay)
